Shown are actives, neighbours in structure and some others; about 4% of the full set was active somewhere.
RecA intein inh: blocks M. tuberculosis RecA intein splicing | P9WHJ3 | cell-free RecA intein splicing, fluorescence | inhibition, % (concentration not given with the values) | 0.75% of 290,000 active; in the data active = inhibition above about 30%
Target sequence (P9WHJ3 whole entry, looked up): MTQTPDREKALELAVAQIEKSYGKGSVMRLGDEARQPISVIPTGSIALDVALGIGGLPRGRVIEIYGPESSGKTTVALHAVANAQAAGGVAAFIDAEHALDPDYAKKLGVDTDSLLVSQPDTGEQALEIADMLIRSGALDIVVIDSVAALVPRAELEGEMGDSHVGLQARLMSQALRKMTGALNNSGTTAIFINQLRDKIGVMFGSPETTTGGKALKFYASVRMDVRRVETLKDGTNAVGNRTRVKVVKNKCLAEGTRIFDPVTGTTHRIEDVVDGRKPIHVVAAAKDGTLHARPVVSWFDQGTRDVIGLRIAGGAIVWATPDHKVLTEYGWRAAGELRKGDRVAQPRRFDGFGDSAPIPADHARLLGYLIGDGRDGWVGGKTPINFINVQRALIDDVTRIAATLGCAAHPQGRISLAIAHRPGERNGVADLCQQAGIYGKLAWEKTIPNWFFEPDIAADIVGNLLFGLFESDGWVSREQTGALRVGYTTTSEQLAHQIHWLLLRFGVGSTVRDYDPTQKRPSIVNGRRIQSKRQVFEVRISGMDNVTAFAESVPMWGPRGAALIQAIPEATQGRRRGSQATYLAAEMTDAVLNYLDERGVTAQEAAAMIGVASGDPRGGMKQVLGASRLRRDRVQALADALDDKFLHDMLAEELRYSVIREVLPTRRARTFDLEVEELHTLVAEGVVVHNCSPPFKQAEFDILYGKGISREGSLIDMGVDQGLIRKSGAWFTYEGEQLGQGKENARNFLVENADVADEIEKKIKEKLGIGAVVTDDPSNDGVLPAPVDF
GDH-TPI counter-1: GDH-TPI coupled enzyme inhibition counter-screen | GDH-TPI coupled enzyme counterscreen, NADH absorbance | AID 588335 | inhibition, % at 4.8 µM | 1.2% of 360,000 active; in the data active = inhibition above about 30%
UGM FP inh: inhibitors of M. tuberculosis UDP-galactopyranose mutase; AID 504406; 0.06% of 320,000 active; purified UGM, fluorescence polarization probe displacement; inhibition, % at 10 µM; in the data active = inhibition above about 10%, passing the limit was not always enough
FBA Mtb inh: Mtb fructose-bisphosphate aldolase inhibition; purified M. tuberculosis FBA, fluorescence read-out; P9WQA3; inhibition, % at 1 µM; 2.3% of 360,000 active
Rv3671c inh: Rv3671c (M. tuberculosis) protease inhibition | P9WHR9 | inhibition, % at 5.96 µM | 0.048% of 320,000 active; in the data active = inhibition above about 38%;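 note: extracellular domain of Rv3671c used as enzyme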
Mtb bLac sens: beta-lactam sensitization of Mtb H37Rv | M. tuberculosis H37Rv growth with meropenem, percent inhibition | inhibition, % at 25 µM | 0.27% of 330,000 active | AID 434955; call rule not given here;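 note: growth measured after seven days incubation then overnight dye step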
Mtb FBA confirm: confirmation of M. tuberculosis fructose-bisphosphate aldolase inhibitors | 78% of 5,600 active | purified M. tuberculosis FBA, fluorescence read-out | inhibition, % at 1 µM | shares compounds with FBA Mtb inh | AID 651616
GDH-TPI counter-2: GDH-TPI inhibition counter-screen for FBA inhibitors | shares compounds with FBA Mtb inh | GDH-TPI coupled enzyme counterscreen, fluorescence | inhibition, % at 1 µM | 81% of 5,600 active; in the data active = inhibition above about 10%
Numbers stand for hits; n = inactive; u = inconclusive; x = not tested or not shown; + = active, no number. Cut-off read from the data, not from the text of the source, unless noted: active = inhibition above about 27%; inactive = the rest.

SMILES	RecA intein inh	GDH-TPI counter-1	UGM FP inh	FBA Mtb inh	Rv3671c inh	Mtb bLac sens	Mtb FBA confirm	GDH-TPI counter-2
COc1ccc(-c2ccc(-c3noc(C(C)C)n3)c(OC)n2)cc1	n	n	n	108	n	n	135	107
CCCS(=O)(=O)NC(=O)C1(C)CCN(C(=O)c2ccccc2OC(C)=O)C1 (stereo not given)	x	n	x	n	x	x	x	x
Cc1ccc(C=Nc2ccccc2C(=O)Nc2ccccc2)cc1	n	n	n	39	n	n	136	103
Cc1[nH][nH]c(=O)c1C(c1c(C)[nH][nH]c1=O)c1cn(Cc2ccc(Cl)c(Cl)c2)c2ccccc12	n	n	n	n	n	n	x	x
O=C(CSc1nc2c([nH]c3ccccc32)c(=O)n1-c1ccccc1F)NCC1CCCO1 (stereo not given)	n	n	n	36	n	u	89	53
CCc1c(C)c(C#N)c2nc3ccccc3n2c1NCC1CCCO1 (stereo not given)	n	n	n	n	n	n	x	x
CCOC(=O)NN1C(=O)c2ccccc2NC1c1ccccn1 (stereo not given)	n	n	n	30	n	n	105	77
CCOC(=O)C1CCCN(C(=O)CCc2nc3sc4c(c3c(=O)[nH]2)CCCC4)C1 (stereo not given)	x	n	n	n	n	n	x	x
CCN(c1ccccc1)S(=O)(=O)c1cccc(C(=O)N(C)CC(=O)Nc2ccc(F)c(F)c2F)c1	x	n	x	n	x	x	x	x
CCOc1c2ccc(C(=O)NCc3ccc(C)cc3)cc2nn1CC	n	n	n	67	n	n	67	45
O=C(c1ccc(Cl)cc1)N1CCN(c2ccc(N3CCOCC3)nn2)CC1	x	n	x	n	x	x	x	x
CCc1ccc(-c2cc3c(=O)n(CC(=O)NCCCN4CCN(C)CC4)ncn3n2)cc1	n	n	n	n	n	u	x	x
COC(=O)C(C)Oc1ccc(-c2nccc(-c3ccc(F)cc3)n2)cc1 (stereo not given)	n	n	n	n	n	n	x	x
CCOC(=O)C1CCCN(S(=O)(=O)c2cc3[nH]c(=O)c(=O)[nH]c3cc2C)C1 (stereo not given)	n	n	n	48	n	n	83	58
COc1ccc(-c2oc3ccccc3c2C(=O)OCc2ccc(O)cc2)cc1	n	n	n	74	n	n	60	64
COc1ccccc1Nc1cc(C)nc(Nc2ccccc2OC)n1	x	n	x	n	x	x	x	x
CCOc1ccc(-n2cnc3scc(-c4ccc(OC)c(OC)c4)c3c2=O)cc1	n	n	n	28	n	n	30	21
O=c1c2ccccc2n(CC(O)CN2CCOCC2)c2ccccc12 (stereo not given)	n	n	n	33	n	n	n	n
O=C(CN1C(=O)NC2(CCCC2)C1=O)N1CCN(c2ccc(C(F)(F)F)cc2[N+](=O)[O-])CC1	x	n	x	n	x	x	x	x
OCCn1nc2c3ccccc3nc-2n(-c2ccccc2)c1=S	n	n	n	31	n	n	136	116
CCN(CC)c1ccc(/C=N/Nc2ccc(C)cc2)c(O)c1	x	n	n	n	n	n	x	x
CCOc1c2ccc(C(=O)NC3CCCc4ccccc43)cc2nn1C (stereo not given)	n	n	n	59	n	n	30	22
Cc1ccc2[nH]c(=O)c3cc(C(=O)NCCC(C)C)sc3c2c1	n	n	n	n	x	n	x	x
NC(=NCCc1ccccc1)NC(=O)c1cc(Cl)ccc1O	n	n	n	45.9	n	n	89.5	76.9
COc1cccc(CN(C(=O)c2ccc([N+](=O)[O-])cc2)C2CCS(=O)(=O)C2)c1 (stereo not given)	n	n	n	63.8	n	n	100.7	79.4
SMILES	RecA intein inh	GDH-TPI counter-1	UGM FP inh	FBA Mtb inh	Rv3671c inh	Mtb bLac sens	Mtb FBA confirm	GDH-TPI counter-2
N#Cc1cc2c([nH]c1=O)CCCC2	n	n	n	68	n	n	97	91
N#Cc1cccc(NC(=O)CNc2cc(S(=O)(=O)N3CCOCC3)ccc2N2CCCC2)c1	x	n	x	n	x	x	x	x
COc1ccccc1[C@H]1C(c2ccc(F)cc2)=NN(c2ccccc2)[C@@H]1CO	x	n	x	44	x	x	+	+
CC1CCC(NC(=O)COC(=O)c2ccco2)CC1 (stereo not given)	x	n	n	n	n	n	x	x
CCC1=NN2C(=N)/C(=C\c3cccn3-c3ccc(C)cc3C)C(=O)N=C2S1	n	n	n	n	n	n	x	x
Cc1ccc(S(=O)(=O)Nc2ccc3cc([N+](=O)[O-])ccc3c2[N+](=O)[O-])cc1	x	n	x	n	x	x	x	x
C[C@]12c3[nH]c4cc(-c5ccco5)ccc4c3CCN1C(=O)[C@@H](CC(=O)NCCc1ccccn1)C[C@@H]2C(=O)N1CCCCC1	x	n	x	43	x	x	68	47
